Results on eight molecules are retold here after PubChem BioAssay (EPA / NIEHS).

Molecules are shown by their SMILES. Inconclusive results are not listed. Calls of active or inactive are those of the source. The calls were made as follows, unless noted: active = hit-call score of the fitted dose curve at least 0.9, where 1 is the maximum; inactive = score below 0.9.

Assay [1] addresses Retinoic acid receptor RXR-alpha (Homo sapiens) (UniProt P19793). The assay can be described thus: ATG_RXRa_TRANS: Attagene TRANS-FACTORIAL HepG2 Assay for human Retinoid X Receptor alpha (RXRa) (AID 2283012; active = hit-call score of the fitted dose curve at least 0.9, where 1 is the maximum). The gist of the method:
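Transient transfection of human HepG2 with multiple GAL4-UAS reporter constructs; 24 h compound exposure; total RNA isolated, reverse-transcribed, PCR-amplified, 6-FAM labelled, HpaI-cut, resolved by capillary electrophoresis. Positive-direction fit versus DMSO.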

Assay [2] has as its target human Retinoid X Receptor beta (RXRb), RXRB (gene 6257) (UniProt P28702). Description: ATG_RXRb_TRANS: Attagene TRANS-FACTORIAL HepG2 Assay for human Retinoid X Receptor beta (RXRb) (AID 2283013; active = hit-call score of the fitted dose curve at least 0.9, where 1 is the maximum). The gist of the method:
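Transfect HepG2 with GAL4-UAS multi-reporter constructs (chimeric NR-Gal4, TRANS format); dose compound 24 h; isolate RNA, RT-PCR, FAM primer extension, HpaI digest; quantify by capillary electrophoresis; positive direction vs DMSO.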

Read-out in assay [3]: E-selectin (Homo sapiens) (UniProt P16581)
The assay can be described thus: BSK_3C_Eselectin: BioMAP Diversity Plus: 3C Assay for Eselectin Biomarker Activity (AID 2283015).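 As to outcome: cell surface E-selectin protein quantified by ELISA 24 h after dosing.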 Conditions: primary human endothelial cells (HUVEC); actives raise or lower the signal. The gist of the method: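 Endpoint derived by bidirectional fitting against DMSO vehicle; signal is ELISA-detected E-selectin from primary HUVEC at 24 h post-dosing, with parallel SRB staining (0.1% SRB, 560 nm) flagging cytotoxicity.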

Read-out in assay [4]: Interleukin-1 alpha (IL1a), IL1A (gene 3552)
Description: BSK_BE3C_IL1a: BioMAP Diversity Plus: BE3C Assay for Interleukin-1 alpha (IL1a) Biomarker Activity (AID 2283016). To be noted: primary human bronchial epithelial cells; actives raise or lower the signal. In short, it runs like this:
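BE3C primary human bronchial epithelium; cpd 24 h; IL-1a by ELISA; bidirectional fit vs DMSO; parallel SRB (0.1% SRB, 10% TCA fix, 560 nm) for cytotoxicity.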

Read-out in assay [5]: Monocyte Chemoattractant Protein-1 (MCP1), CCL2 (gene 6347)
Description: BSK_3C_MCP1: BioMAP Diversity Plus: 3C Assay for Monocyte Chemoattractant Protein-1 (MCP1) Biomarker Activity (AID 2283017). To be noted: primary human endothelial cells (HUVEC); actives raise or lower the signal. In short, it runs like this: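 Using human vascular primary endothelium, researchers measured MCP-1 by ELISA 24 h after treatment, with DMSO serving as negative control for bidirectional fitting.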

Read-out in assay [6]: Monocyte Chemoattractant Protein-1 (MCP1), CCL2 (gene 6347)
Description: BSK_4H_MCP1: BioMAP Diversity Plus: 4H Assay for Monocyte Chemoattractant Protein-1 (MCP1) Biomarker Activity (AID 2283018). Conditions: primary human endothelial cells (HUVEC); actives raise or lower the signal. The gist of the method:
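ELISA read-out of MCP-1 from human vascular endothelial primary cells taken at 24 hours after compound exposure. Activity was fitted in both directions relative to DMSO, which served as negative control.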

Read-out in assay [7]: Human Leukocyte Antigen - DR isotype (HLADR), HLA-DRA (gene 3122)
Description: BSK_3C_HLADR: BioMAP Diversity Plus: 3C Assay for Human Leukocyte Antigen - DR isotype (HLADR) Biomarker Activity (AID 2283019).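 As to outcome: ELISA of cell-surface HLA-DR on HUVEC 24 h after dosing.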 To be noted: primary human endothelial cells (HUVEC); actives raise or lower the signal. In short, it runs like this:
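Compound added to primary HUVEC cultures, 24 h incubation, then HLA-DR determined by ELISA; endpoint derived by bidirectional fitting relative to DMSO negative control.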

Read-out in assay [8]: Interleukin-8 (IL8), CXCL8 (gene 3576)
Description: BSK_3C_IL8: BioMAP Diversity Plus: 3C Assay for Interleukin-8 (IL8) Biomarker Activity (AID 2283020). To be noted: primary human endothelial cells (HUVEC); actives raise or lower the signal. In short, it runs like this: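 ELISA read-out of IL-8 from human umbilical vein endothelium, measured 24 h after chemical dosing. Activity is expressed relative to DMSO negative control, with both increases and decreases fitted.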

Read-out in assay [9]: Monokine induced gamma interferon (MIG), CXCL9 (gene 4283)
The assay can be described thus: BSK_3C_MIG: BioMAP Diversity Plus: 3C Assay for Monokine induced gamma interferon (MIG) Biomarker Activity (AID 2283021).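 As to AC50: MIG protein level measured by immunoassay in the treated endothelial cultures.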 To be noted: primary human endothelial cells (HUVEC); actives raise or lower the signal. In short, it runs like this: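 Read-out is ELISA detection of MIG on human umbilical vein endothelial cells, taken 24 h after dosing. Gain or loss of signal was scored relative to DMSO controls using bidirectional curve fitting.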

The target in assay [10] is human Vitamin D Receptor (VDR), VDR (gene 7421) (UniProt P11473). The assay can be described thus: ATG_VDR_TRANS: Attagene TRANS-FACTORIAL HepG2 Assay for human Vitamin D Receptor (VDR) (AID 2283022; active = hit-call score of the fitted dose curve at least 0.9, where 1 is the maximum). In short, it runs like this: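 Multiplexed TRANS reporter in HepG2; 24 h treatment; reporter mRNA by RT-PCR plus capillary electrophoresis; upregulation scored relative to DMSO.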

Assay [11] can be described thus: BSK_3C_SRB: Viability Assessment in the BioMAP Diversity Plus: 3C Assay (AID 2283023).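 Also: fitted both ways against DMSO so a hit may be signal rise or drop.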 To be noted: primary human endothelial cells (HUVEC). The gist of the method: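 Overt cytotoxicity is gauged in parallel confluent HUVEC cultures by SRB total-protein staining at the time of biomarker measurement, 24 h after dosing. Gain or loss of signal is fitted versus DMSO.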

The nature of assay [12]: BSK_3C_Vis: BioMAP Diversity Plus: 3C Assay for Morphology Visualization (AID 2283025).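 Also: fitted both ways so gain or loss versus DMSO counts.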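 As to AC50: light microscopy image of cell morphology used as background control.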 Conditions: primary human endothelial cells (HUVEC). In short, it runs like this: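 Chemicals were added to primary human umbilical vein endothelium, cells were incubated 24 h, and morphology was then visualized by light microscopy. Gain or loss of signal was fitted bidirectionally relative to DMSO.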

Read-out in assay [13]: Pselectin, SELP (gene 6403)
The assay can be described thus: BSK_4H_Pselectin: BioMAP Diversity Plus: 4H Assay for Pselectin Biomarker Activity (AID 2283026). To be noted: primary human endothelial cells (HUVEC); actives raise or lower the signal. The gist of the method:
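ELISA read-out of P-selectin on human umbilical vein endothelium after 24 h of dosing. Values derive from bidirectional fitting relative to DMSO. Parallel SRB protein staining flagged overt cytotoxicity.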

Assay [14] in a line: BSK_4H_SRB: Viability Assessment in the BioMAP Diversity Plus: 4H Assay (AID 2283027).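 Also: cells exposed to compound for 24 h before staining.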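 As to AC50: curves fitted both ways versus DMSO so AC50 may be loss or gain.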 Conditions: primary human endothelial cells (HUVEC). The gist of the method: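 Absorbance at 560 nm of SRB-stained total protein served as the viability read-out in confluent primary human umbilical vein endothelium 24 h after chemical treatment. Curves were fitted bidirectionally against DMSO as negative control.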

Assay [15] in a line: BSK_BE3C_SRB: Viability Assessment in the BioMAP Diversity Plus: BE3C Assay (AID 2283028).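 As to AC50: fitted both ways so AC50 may mark signal gain or loss versus DMSO.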 Conditions: primary human bronchial epithelial cells. In short, it runs like this: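 SRB total-protein staining (0.1%, after TCA fixation) of chemically dosed human bronchial epithelial primary cells at 24 h; DMSO serves as the negative control for bidirectional curve fitting.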
Read-out in assay [16]: Vascular endothelial growth factor receptor 2 (Homo sapiens) (UniProt P35968)
Description: BSK_4H_VEGFRII: BioMAP Diversity Plus: 4H Assay for Vascular endothelial growth factor receptor 2 (VEGFR2) Biomarker Activity (AID 2283031).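 As to AC50: cell-surface VEGFR2 protein level quantified by ELISA.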 Conditions: primary human endothelial cells (HUVEC); actives raise or lower the signal. In short, it runs like this: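 In this multiplexed HUVEC system, biomarker ELISA was performed after 24 h chemical exposure. Parallel SRB staining (TCA fixation, 560 nm) tracked cytotoxicity; DMSO served as baseline.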

Read-out in assay [17]: Urokinase-type plasminogen activator receptor (uPAR), PLAUR (gene 5329)
Description: BSK_4H_uPAR: BioMAP Diversity Plus: 4H Assay for Urokinase-type plasminogen activator receptor (uPAR) Biomarker Activity (AID 2283030). Conditions: primary human endothelial cells (HUVEC); actives raise or lower the signal. The gist of the method: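 Endpoint derived via bidirectional curve fitting against DMSO baseline; readout was ELISA detection of uPAR on umbilical vein endothelial cells at 24 h post-treatment, with SRB-stained parallel cultures assessing cytotoxicity.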

The target in assay [18] is human Thyroid Receptor alpha (THRa1), THRA (gene 7067) (UniProt P10827). Description: ATG_THRa1_TRANS: Attagene TRANS-FACTORIAL HepG2 Assay for human Thyroid Receptor alpha (THRa1) (AID 2283014; active = hit-call score of the fitted dose curve at least 0.9, where 1 is the maximum). In short, it runs like this:
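Measured here is mRNA from a GAL4-UAS reporter in transfected HepG2 cells carrying a Gal4-fused receptor, 24 h post-dose. DMSO served as negative control and baseline.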

Read-out in assay [19]: Thrombomodulin, THBD (gene 7056)
Description: BSK_3C_Thrombomodulin: BioMAP Diversity Plus: 3C Assay for Thrombomodulin Biomarker Activity (AID 2283029). To be noted: primary human endothelial cells (HUVEC); actives raise or lower the signal. In short, it runs like this: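 Read-out is ELISA of thrombomodulin on human umbilical vein endothelium 24 h after chemical dosing. Gain or loss of signal is scored relative to DMSO. Overt cytotoxicity is checked in parallel cultures by sulforhodamine B staining.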

Read-out in assay [20]: Matrix Metallopeptidase 1 (MMP1), MMP1 (gene 4312)
The assay can be described thus: BSK_BE3C_MMP1: BioMAP Diversity Plus: BE3C Assay for Matrix Metallopeptidase 1 (MMP1) Biomarker Activity (AID 2283024). Conditions: primary human bronchial epithelial cells; actives raise or lower the signal. The gist of the method: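 Human bronchial epithelial cells (BE3C system) exposed to compound for 24 h; MMP1 then quantified by ELISA. Activity was fitted in both directions relative to DMSO.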

human Thyroid Receptor alpha (THRa1), THRA (gene 7067), sequence (P10827 whole entry, looked up, the tested form may be a part): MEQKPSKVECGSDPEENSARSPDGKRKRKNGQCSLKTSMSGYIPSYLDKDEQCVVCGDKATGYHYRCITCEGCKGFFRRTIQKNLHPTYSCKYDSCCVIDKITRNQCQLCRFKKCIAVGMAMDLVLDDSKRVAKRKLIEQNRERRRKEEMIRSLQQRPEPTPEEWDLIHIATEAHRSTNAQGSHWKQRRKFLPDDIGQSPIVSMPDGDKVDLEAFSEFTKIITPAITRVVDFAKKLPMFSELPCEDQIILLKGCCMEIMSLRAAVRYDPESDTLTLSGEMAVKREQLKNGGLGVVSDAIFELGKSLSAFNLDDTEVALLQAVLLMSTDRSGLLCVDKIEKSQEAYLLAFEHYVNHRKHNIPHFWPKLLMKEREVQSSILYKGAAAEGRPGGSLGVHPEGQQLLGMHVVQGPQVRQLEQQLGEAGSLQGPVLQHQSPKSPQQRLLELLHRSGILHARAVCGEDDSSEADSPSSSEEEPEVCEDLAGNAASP
E-selectin (Homo sapiens), sequence (P16581 whole entry, looked up): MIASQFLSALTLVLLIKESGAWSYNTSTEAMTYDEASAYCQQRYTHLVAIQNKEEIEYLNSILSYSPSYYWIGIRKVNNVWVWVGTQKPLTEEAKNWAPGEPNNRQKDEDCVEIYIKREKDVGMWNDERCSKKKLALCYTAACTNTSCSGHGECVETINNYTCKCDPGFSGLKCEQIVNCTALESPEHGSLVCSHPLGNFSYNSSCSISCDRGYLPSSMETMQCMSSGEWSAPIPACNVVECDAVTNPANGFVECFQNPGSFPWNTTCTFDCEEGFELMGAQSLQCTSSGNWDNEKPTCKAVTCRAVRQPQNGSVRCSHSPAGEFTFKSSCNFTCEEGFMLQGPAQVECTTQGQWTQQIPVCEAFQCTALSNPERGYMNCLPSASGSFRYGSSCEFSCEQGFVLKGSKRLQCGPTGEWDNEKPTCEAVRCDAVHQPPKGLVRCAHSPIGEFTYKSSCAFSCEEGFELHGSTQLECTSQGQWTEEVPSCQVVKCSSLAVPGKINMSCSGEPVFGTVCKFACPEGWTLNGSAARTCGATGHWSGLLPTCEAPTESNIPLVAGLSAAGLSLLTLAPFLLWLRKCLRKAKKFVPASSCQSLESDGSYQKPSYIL
Retinoic acid receptor RXR-alpha (Homo sapiens), sequence (P19793 whole entry, looked up, the tested form may be a part): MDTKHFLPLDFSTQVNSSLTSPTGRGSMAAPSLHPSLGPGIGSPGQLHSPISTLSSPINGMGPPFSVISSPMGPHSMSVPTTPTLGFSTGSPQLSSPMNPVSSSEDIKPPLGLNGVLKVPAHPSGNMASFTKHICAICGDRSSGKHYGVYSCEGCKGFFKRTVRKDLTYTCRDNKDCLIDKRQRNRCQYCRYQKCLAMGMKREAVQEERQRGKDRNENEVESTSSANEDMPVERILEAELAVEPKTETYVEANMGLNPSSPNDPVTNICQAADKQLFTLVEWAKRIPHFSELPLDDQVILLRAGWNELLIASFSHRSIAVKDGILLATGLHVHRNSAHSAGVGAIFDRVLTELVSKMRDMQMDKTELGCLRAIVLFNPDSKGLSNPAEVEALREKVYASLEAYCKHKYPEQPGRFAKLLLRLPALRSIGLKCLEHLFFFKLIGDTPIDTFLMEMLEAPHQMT
human Retinoid X Receptor beta (RXRb), RXRB (gene 6257), sequence (P28702 whole entry, looked up, the tested form may be a part): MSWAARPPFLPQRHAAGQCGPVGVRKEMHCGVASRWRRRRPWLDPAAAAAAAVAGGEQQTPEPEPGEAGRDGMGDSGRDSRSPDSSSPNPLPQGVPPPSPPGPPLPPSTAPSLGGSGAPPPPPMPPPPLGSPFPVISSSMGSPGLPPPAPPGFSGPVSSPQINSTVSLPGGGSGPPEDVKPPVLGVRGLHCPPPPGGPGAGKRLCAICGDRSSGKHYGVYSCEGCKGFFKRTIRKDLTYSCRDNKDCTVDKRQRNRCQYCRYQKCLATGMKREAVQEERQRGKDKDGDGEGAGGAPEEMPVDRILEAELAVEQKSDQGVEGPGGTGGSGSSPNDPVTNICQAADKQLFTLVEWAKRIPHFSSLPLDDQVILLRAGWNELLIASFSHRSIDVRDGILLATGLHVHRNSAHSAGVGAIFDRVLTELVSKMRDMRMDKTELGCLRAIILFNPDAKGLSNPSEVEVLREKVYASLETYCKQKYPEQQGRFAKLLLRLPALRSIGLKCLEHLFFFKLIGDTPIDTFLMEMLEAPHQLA
human Vitamin D Receptor (VDR), VDR (gene 7421), sequence (P11473 whole entry, looked up): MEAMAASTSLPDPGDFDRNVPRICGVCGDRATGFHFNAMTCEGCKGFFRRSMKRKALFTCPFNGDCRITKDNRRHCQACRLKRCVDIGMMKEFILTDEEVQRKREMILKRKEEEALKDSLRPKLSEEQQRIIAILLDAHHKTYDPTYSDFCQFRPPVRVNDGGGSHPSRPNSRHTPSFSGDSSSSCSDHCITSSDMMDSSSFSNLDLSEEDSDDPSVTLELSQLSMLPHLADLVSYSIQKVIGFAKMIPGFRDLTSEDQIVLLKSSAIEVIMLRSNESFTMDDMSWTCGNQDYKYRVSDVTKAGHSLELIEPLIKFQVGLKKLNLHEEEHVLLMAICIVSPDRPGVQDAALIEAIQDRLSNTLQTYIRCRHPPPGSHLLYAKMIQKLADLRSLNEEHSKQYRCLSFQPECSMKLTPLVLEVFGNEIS

As to `Oc1ccccc1Cl`, the outcome in assay [1], in [2], in assay [3], in assay [4], in assay [5] and in [6] was inactive. Besides, the result in [7], in assay [8], in assay [9], in [10], in [11] and in assay [12] was inactive. The outcome in assay [13], in assay [14], in [15] and in assay [16] was inactive.
As for `Oc1ccc2ccc3cccc4ccc1c2c34`, the molecule was called inactive in [1], in assay [10], in assay [15] and in [16]. In addition, the AC50 is 43.3 µM (active) in assay [2]; 29.9 µM (active) in assay [3]; 32.4 µM (active) in assay [4]; 29.7 µM (active) in assay [5]; 14.2 µM (active) in assay [6]; 26.6 µM (active) in assay [7]. Besides, the AC50 in [8] was 32.8 µM (active); in assay [9], 37.6 µM (active); in [11], 30 µM (active); in [12] it was 37.5 µM (active); in assay [13], 31.6 µM (active); in [14], 31.5 µM (active).
For the molecule `Nc1ccc(Oc2ccc(N)cc2)cc1`, the molecule was classed as inactive in assay [1], in assay [3], in assay [4], in [5], in assay [6] and in assay [7]. The result in assay [8], in assay [9], in assay [11], in assay [12], in assay [13] and in [14] was inactive. Besides, the outcome in assay [15], in [17] and in [16] was inactive.
Regarding `C[N+](C)(C)CC1CO1` (configuration not stated), the molecule was classed as inactive in assay [18], in assay [3], in assay [4], in assay [5], in assay [6] and in assay [7]. Also, the outcome in [8], in [9], in assay [11], in assay [12], in [13] and in assay [14] was inactive. Further, the outcome in assay [15], in [19] and in assay [16] was inactive.
As to `O=P(OCCCl)(OCCCl)OCCCl`, the result in [18], in [3], in assay [4], in assay [5], in assay [6] and in [7] was inactive. In addition, the outcome in [8], in assay [9], in assay [11], in [20], in [12] and in [13] was inactive. The outcome in assay [14], in assay [15], in assay [17] and in assay [16] was inactive.
As to `CCC(C)c1ccc(O)cc1` (configuration not stated), the concentration at half-maximal activity (AC50) in assay [2] was 100 µM (active). Also, the outcome in assay [3], in assay [4], in [5], in [6], in [7] and in assay [8] was inactive. Also, the outcome in assay [9], in assay [11], in assay [20], in assay [12], in assay [13] and in [14] was inactive. The result in [15], in assay [19], in assay [17] and in assay [16] was inactive.
Take `c1ccc2c(c1)oc1ccccc12`: the outcome in assay [18], in assay [3], in assay [4], in assay [5], in assay [6] and in [7] was inactive. Further, the outcome in [8], in [9], in [11], in assay [20], in assay [12] and in assay [13] was inactive. Also, the outcome in assay [14], in assay [15], in [17] and in assay [16] was inactive.
On to `COc1cc(C=O)cc2c1[C@H](COC(N)=O)[C@]1(OC(C)=O)ON2C[C@H]2[C@@H]1N2C(C)=O`, for which the AC50 is 10.8 µM (active) in assay [3]; 2.63 µM (active) in assay [4]; 6.85 µM (active) in [5]; 3.22 µM (active) in [6]; 15.9 µM (active) in [7]; 11.9 µM (active) in assay [8]. Also, the AC50 was 29.2 µM (active) in [9]; 6.86 µM (active) in assay [11]; 3.3 µM (active) in assay [20]; 10.3 µM (active) in [12]; 3.37 µM (active) in assay [13]; 3.17 µM (active) in assay [14]. The concentration at half-maximal activity (AC50) in [15] is 6.31 µM (active); in assay [17], 1.14 µM (active); in assay [16], 4.42 µM (active). The result in assay [19] was inactive.

A word on the AC50: it is the midpoint of the concentration-response curve, whichever way the signal moves.
